High-throughput results (PubChem)
Only some compounds are listed: those with a hit (about 10% of all), similar ones and a draw of the others.
JMJD2A Tudor inh = qHTS Assay for Inhibitors of JMJD2A-Tudor Domain; Lysine-specific demethylase 4A (Homo sapiens), O75164; AlphaScreen JMJD2A-Tudor / H3K4me3 peptide binding; Potency, µM (highest dose often 114 µM), for inactives: at the highest dose activity change, negative = inhibition, most hits filed as inhibitors; hit rate 4.4% among 390,000; also: % is scaled to controls: 0 for no effect and ±100 for the full control effect; nearly all actives have a fitted effect of over 50% in size
Target sequence (O75164 whole entry, looked up, the tested form may be a part): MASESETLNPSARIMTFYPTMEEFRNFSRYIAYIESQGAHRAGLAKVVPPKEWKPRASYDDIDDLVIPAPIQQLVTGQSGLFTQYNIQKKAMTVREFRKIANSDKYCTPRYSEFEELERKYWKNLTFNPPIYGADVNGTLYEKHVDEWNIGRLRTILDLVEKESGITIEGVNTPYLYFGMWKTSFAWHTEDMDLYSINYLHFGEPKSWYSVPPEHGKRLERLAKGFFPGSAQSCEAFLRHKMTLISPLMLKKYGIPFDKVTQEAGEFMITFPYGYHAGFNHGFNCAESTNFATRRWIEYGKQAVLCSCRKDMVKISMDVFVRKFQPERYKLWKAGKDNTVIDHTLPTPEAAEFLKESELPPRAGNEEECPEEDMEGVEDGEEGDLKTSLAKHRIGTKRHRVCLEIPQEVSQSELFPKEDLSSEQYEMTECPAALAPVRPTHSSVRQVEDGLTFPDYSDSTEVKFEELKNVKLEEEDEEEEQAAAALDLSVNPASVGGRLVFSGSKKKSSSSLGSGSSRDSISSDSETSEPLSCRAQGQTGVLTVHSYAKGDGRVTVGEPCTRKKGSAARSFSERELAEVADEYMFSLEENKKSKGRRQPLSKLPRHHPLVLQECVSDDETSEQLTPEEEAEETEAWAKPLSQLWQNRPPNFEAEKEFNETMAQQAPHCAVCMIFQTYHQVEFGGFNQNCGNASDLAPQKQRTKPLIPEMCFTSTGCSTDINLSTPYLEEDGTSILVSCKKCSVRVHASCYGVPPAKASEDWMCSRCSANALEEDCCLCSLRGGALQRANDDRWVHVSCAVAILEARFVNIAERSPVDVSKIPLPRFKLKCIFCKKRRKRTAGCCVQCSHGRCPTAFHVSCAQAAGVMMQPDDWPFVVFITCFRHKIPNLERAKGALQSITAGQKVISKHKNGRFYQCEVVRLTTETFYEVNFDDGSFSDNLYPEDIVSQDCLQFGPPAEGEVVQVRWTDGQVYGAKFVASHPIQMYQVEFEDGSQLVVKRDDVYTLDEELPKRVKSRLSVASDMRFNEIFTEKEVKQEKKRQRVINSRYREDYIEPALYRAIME
HP1b binding inh = HTS for Inhibitors of HP1-beta Chromodomain Interactions with Methylated Histone Tails; Potency, µM (doses to about 114 µM), inactives show top-dose activity change, negative = inhibition, actives largely listed as inhibitors; hit rate 0.56% among 390,000; Chromobox protein homolog 1 (Homo sapiens), P83916; AlphaScreen HP1-beta / biotin-H3K9me3 peptide binding; also: nearly all actives have a fitted effect of over 70% in size
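HP1-beta protein (50 nM final) preincubated 30 min at room temperature with biotinylated H3(1-18)K9me3 peptide (50 nM) in PBS pH 7.4, 0.01% Tween-20, then compound added for 30 min. AlphaScreen streptavidin donor/nickel chelate acceptor beads (10 ug/mL final), 30 min dark, luminescence read.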
L3MBTL1 block = qHTS Assay for the Inhibitors of L3MBTL1; AlphaScreen L3MBTL1–H3K9me1 peptide binding; Potency, µM (series often up to 57.1 µM), for the others: at the top dose activity, negative = inhibition, hits mostly inhibitors; hit rate 0.66% among 230,000; AID 485360, 2010; also: % is scaled to controls: 0 for no effect and ±100 for the full control effect; nearly all actives have a fitted effect of over 60% in size
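AlphaScreen proximity signal between nickel-chelate acceptor and streptavidin donor beads (final 10 ug/mL) reports binding of 50 nM L3MBTL1 to 75 nM biotin-H3 K9me1 peptide; complex incubated with compounds 30 min at room temperature; cefsulodin titration as control.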
BAZ2B inh = qHTS Assay for Inhibitors of BAZ2B; AlphaScreen BAZ2B-H3K14Ac peptide displacement; Potency, µM (highest dose often 114 µM), without a hit: at the top dose activity change, negative = inhibition, actives largely listed as inhibitors; hit rate 4.4% among 360,000; also: % is scaled to controls: 0 for no effect and ±100 for the full control effect; nearly all actives have a fitted effect of over 60% in size
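Compounds, titrated to a top concentration of 110 uM, were incubated 30 min at room temperature with preformed BAZ2B/acetyl-K14 H3 peptide complex (50 nM each). Proximity signal was measured by AlphaScreen after 20 min with beads.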
GLS inhibitor = qHTS for Inhibitors of Glutaminase (GLS); Glutaminase kidney isoform, mitochondrial (Homo sapiens), O94925; GLS enzymatic activity, qHTS titration; Potency, µM (titrated, usually from 45.5 µM), without a hit: at the top dose activity change, negative = inhibition, most hits filed as inhibitors; hit rate 0.21% among 410,000; also: % is scaled to controls: 0 for no effect and ±100 for the full control effect
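Coupled fluorescence readout: glutamate oxidase/HRP/Amplex Red detect glutamate formed by hKGA from L-glutamine (1 mM solution added). Buffer 45 mM KH2PO4 pH 8.2, 0.02% Tween-20; reads at t0 and 30 min RT.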
G9a inh = qHTS Assay for Inhibitors of Histone Lysine Methyltransferase G9a; Histone-lysine N-methyltransferase EHMT2 (Homo sapiens), Q96KQ7; G9a H3K9 monomethylation, AlphaScreen, 2 h; Potency, µM (doses to about 102 µM), for the others: at the top dose activity, negative = inhibition, most hits filed as inhibitors; hit rate 8.8% among 350,000; also: % is scaled to controls: 0 for no effect and ±100 for the full control effect; nearly all actives have a fitted effect of over 75% in size
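Step 1: enzyme (final 20 nM) with compound, 15 min RT. Step 2: substrate peptide 500 nM and SAM 20 uM, 2 h RT. Step 3: anti-H3K9me1 antibody and AlphaScreen beads, 10 min, then plate read.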
The depositor's hits bear a star; [ ] = dose if it differs, or a comment. Calls follow the shape of the dose curve; as a rule, active = well fitted curve in the direction sought with a large enough effect; inconclusive = small, poorly fitted or top-dose-only effect, or another doubt; inactive = no such curve, though single readings can be large; an effect the other way counts as inactive or inconclusive. Potency is read from the fitted curve at half-maximal effect.

`CC1CC(C)(C)Nc2ccc(N=O)cc21` (stereo not given) gave JMJD2A Tudor inh -29.0%, HP1b binding inh 10.1%, L3MBTL1 block -22.2%, BAZ2B inh -2.3%, GLS inhibitor 1.0% and G9a inh inconclusive.
`COc1ccccc1/C=C1\N=C(C(C)(C)C)OC1=O` gave JMJD2A Tudor inh 50.1µM*, HP1b binding inh inconclusive, BAZ2B inh 40.0%, GLS inhibitor 13.7% and G9a inh 84.0%.
CCn1c(CSc2nccn2C)nc2cc(C(=O)O)ccc21 was read as JMJD2A Tudor inh 31.6µM*, HP1b binding inh 20.2%, L3MBTL1 block -5.5%, BAZ2B inh 50.1µM*, GLS inhibitor -13.7% and G9a inh -38.5%[12.7 µM].
`COc1ccc(S(=O)(=O)c2c(SC)nn(Cc3ccccc3C)c2NC(C)=O)cc1` gave JMJD2A Tudor inh 4.2%, HP1b binding inh 13.9%, BAZ2B inh -0.1%, GLS inhibitor -4.4% and G9a inh 3.5%[59 µM].
Screening COc1ccc(CN2CCN(C(=O)c3cccs3)CC2)cc1Br returned JMJD2A Tudor inh 35.5µM*, HP1b binding inh inconclusive, L3MBTL1 block -8.0%, BAZ2B inh 50.1µM*, GLS inhibitor -1.8% and G9a inh 35.5µM*.
N=C1/C(=C/c2ccc(-c3cccc(C(=O)O)c3)o2)C(=O)N=C2SC(CC(=O)N3CCOCC3)=NN12 was read as JMJD2A Tudor inh 20µM*, HP1b binding inh inconclusive, BAZ2B inh 25.1µM*, GLS inhibitor inconclusive and G9a inh inconclusive.
`CCCc1ccc(OCC(=O)Nc2sc3c(c2C(=O)OC)CCCCC3)cc1` gave JMJD2A Tudor inh -25.5%, HP1b binding inh -12.0%, BAZ2B inh -0.4%, GLS inhibitor -12.5% and G9a inh inconclusive.
`CN(CC(=O)Nc1ccc(Cl)cc1)C(=O)CCc1nc2sc3c(c2c(=O)[nH]1)CCCC3` gave JMJD2A Tudor inh -16.6%, HP1b binding inh 2.6%, L3MBTL1 block inconclusive, BAZ2B inh -0.1%, GLS inhibitor 6.0% and G9a inh 50.1µM*.
Screening Cc1cc(=O)[nH]c(N/N=C/c2ccc(-c3ccc([N+](=O)[O-])cc3)o2)n1 returned JMJD2A Tudor inh -16.8%, HP1b binding inh 45.6%, BAZ2B inh -1.9%, GLS inhibitor -6.5% and G9a inh -12.4%.
Screening COc1cccc(CN2CCN(C(=O)c3cccc4ccccc34)CC2)c1OC returned JMJD2A Tudor inh 3.98µM*, HP1b binding inh 20µM*, BAZ2B inh 56.2µM*, GLS inhibitor 2.1% and G9a inh inconclusive.
Cc1ccc(NC(=O)CN(C)C(=O)CSc2nncn2C)cc1 was read as JMJD2A Tudor inh -14.0%, HP1b binding inh 12.7%, BAZ2B inh -0.3%, GLS inhibitor 2.4% and G9a inh -22.7%[59 µM].
For CC(=O)OCCn1c(C)[n+](CCOC(C)=O)c2cc(Cl)c(Cl)cc21 the results were JMJD2A Tudor inh -9.0%, HP1b binding inh 14.6%, BAZ2B inh -1.1%, GLS inhibitor -3.7% and G9a inh 50.1µM*.
